Data: PubChem BioAssay (NCATS)
Records with an inconclusive call do not appear. Calls of active or inactive are those of the source. Unless noted, the call rests on the fitted dose curve; in most records, active means well fitted curve in the direction sought with a large enough effect; inconclusive means small, poorly fitted or top-dose-only effect, or another doubt; inactive means no such curve, though single readings can be large; an effect the other way counts as inactive or inconclusive.

Legend:
[1] = AP1 Signaling Pathway (AID 357; active means well fitted curve in either direction with a large enough effect, not every such curve was filed as active; further: on the % scale 0 is the no-effect control and ±100 the full control effect)
Procedure, shortened: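 ME-180 cells with beta-lactamase reporter under AP-1 response element, stimulated with EC50 EGF; compounds tested in titration series, 5 h at 37 °C. CCF4 substrate added 2.5 h at room temperature; 460/530 nm emission ratio gave %activity and AC50.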

[2] = Stat Signaling Pathway (AID 446; active means well fitted curve in either direction with a large enough effect, not every such curve was filed as active;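 further: ME-180 cervical cancer cells given 40 pM IL-6 alongside compound; SIE-controlled beta-lactamase reporter measured as 460/530 nm FRET emission ratio; on the % scale 0 is the no-effect control and ±100 the full control effect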)
Procedure, shortened: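 FRET read-out (405 nm excitation, 460/530 nm emission) of a beta-lactamase reporter under a STAT-inducible element in ME-180 cervical carcinoma cells. Cells with compound receive 40 pM IL-6 for 5 h. Values are normalised to AC90 stimulation and AC90 JAK-inhibitor controls.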

[3] = target: Glucocorticoid receptor (Homo sapiens) (UniProt P04150); experiment: GR-EFC Redistribution (AID 451; calls by dose curve; further: potency means the concentration at half of the fitted maximal effect); settings: CHO-K1 GR-EFC translocation, beta-gal luminescence, 2 h
Sequence of Glucocorticoid receptor (Homo sapiens) (P04150 whole entry, looked up, the tested form may be a part): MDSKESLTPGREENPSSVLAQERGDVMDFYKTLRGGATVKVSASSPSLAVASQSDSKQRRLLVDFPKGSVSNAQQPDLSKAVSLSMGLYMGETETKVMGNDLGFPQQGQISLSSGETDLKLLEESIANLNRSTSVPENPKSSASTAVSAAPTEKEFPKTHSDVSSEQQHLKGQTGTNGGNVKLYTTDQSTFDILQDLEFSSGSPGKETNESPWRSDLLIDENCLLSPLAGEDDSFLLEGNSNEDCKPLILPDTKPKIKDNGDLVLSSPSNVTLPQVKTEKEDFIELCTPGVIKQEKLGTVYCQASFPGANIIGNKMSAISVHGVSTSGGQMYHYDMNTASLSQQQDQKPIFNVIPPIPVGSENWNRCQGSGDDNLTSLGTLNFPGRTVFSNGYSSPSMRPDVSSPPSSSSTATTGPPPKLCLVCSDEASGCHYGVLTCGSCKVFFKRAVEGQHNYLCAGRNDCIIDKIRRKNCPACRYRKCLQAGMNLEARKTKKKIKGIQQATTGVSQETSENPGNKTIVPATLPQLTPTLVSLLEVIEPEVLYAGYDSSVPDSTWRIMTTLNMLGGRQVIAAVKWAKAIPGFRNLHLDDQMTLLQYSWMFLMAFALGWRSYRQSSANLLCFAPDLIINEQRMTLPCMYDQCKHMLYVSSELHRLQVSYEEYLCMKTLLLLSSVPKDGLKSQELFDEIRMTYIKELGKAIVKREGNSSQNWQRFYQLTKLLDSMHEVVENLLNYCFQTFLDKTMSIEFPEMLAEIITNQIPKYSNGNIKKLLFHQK
Procedure, shortened: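 CHO-K1 cells expressing nuclear EA and GR-ED fragments of b-gal; compounds titrated up to 46 uM final, 2 h at 37 C. GR nuclear translocation read as complemented b-gal luminescence after 1 h RT detection.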

[4] = target: Mitogen-activated protein kinase 10 (Mus musculus) (UniProt Q61831); experiment: JNK3 AlphaScreen Assay (AID 530; active means well fitted curve in either direction with a large enough effect, not every such curve was filed as active;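 further: kinase came from lysate of stimulated human HepG2 cells; signal reports phosphorylation of biotinylated GST-cJun 1-79 at Ser73 with 10 µM ATP; on the % scale 0 is the no-effect control and ±100 the full control effect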)
Procedure, shortened: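 Activity was read by AlphaScreen after JNK3-containing HepG2 lysate (cytokine pre-activated) phosphorylated biotinylated GST-cJun with 10 uM ATP at room temperature. Phospho-Ser73 cJun antibody with Protein-A acceptor beads provided detection.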

[5] = target: 3',5'-cyclic-AMP phosphodiesterase 4B (Homo sapiens) (UniProt Q07343); experiment: qHTS Assay for Inhibitors of PDE-IV (AID 607; active means well fitted activation curve with a large enough effect in the main read-out, with a control signal flat, not every such curve was filed as active; further: % of control where 0% means no effect)
Sequence of 3',5'-cyclic-AMP phosphodiesterase 4B (Homo sapiens) (Q07343 whole entry, looked up): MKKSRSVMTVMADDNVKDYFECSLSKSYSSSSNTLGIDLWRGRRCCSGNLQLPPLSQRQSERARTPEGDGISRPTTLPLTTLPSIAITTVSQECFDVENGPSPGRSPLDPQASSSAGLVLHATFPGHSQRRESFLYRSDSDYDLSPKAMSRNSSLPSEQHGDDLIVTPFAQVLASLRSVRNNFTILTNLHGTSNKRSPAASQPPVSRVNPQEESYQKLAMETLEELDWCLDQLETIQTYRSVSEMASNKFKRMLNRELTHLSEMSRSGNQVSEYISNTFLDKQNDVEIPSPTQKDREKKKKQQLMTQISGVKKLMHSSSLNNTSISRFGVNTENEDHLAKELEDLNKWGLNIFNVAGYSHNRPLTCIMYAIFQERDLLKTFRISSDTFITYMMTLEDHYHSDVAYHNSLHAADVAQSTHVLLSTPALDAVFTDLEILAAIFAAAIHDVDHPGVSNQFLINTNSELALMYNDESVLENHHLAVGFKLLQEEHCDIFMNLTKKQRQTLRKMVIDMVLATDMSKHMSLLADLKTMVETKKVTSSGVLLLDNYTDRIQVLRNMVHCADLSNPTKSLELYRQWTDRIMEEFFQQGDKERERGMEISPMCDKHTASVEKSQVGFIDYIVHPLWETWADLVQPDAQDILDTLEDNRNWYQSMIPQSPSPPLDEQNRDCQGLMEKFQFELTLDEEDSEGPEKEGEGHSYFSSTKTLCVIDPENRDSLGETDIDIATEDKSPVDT
Procedure, shortened: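 Cell-based read-out of cAMP via a modified cyclic nucleotide-gated channel and membrane potential dye (535/590 nm) in HEK293 cells expressing PDE4 endogenously. Compounds tested up to 22.9 uM final; 100 uM RO 20-1724 reference.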

[6] = qHTS Assay for Lipid Storage Modulators (AID 1519; calls by dose curve); settings: Drosophila S3 cells, BODIPY lipid droplet/cell ratio, laser cytometry, cells loaded with oleic acid; for activity change, negative = inhibition: at 25.7 µM (top of the series)
Procedure, shortened: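 Cells seeded at 5,000 per well were treated with compounds over a concentration series and loaded with oleic acid (400 uM, as added). Lipid droplet fluorescence (488 nm excitation, 500-530 nm channel) was read by laser-scanning cytometry and normalized to 20 uM Triacsin C.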

[7] = NFAT Signaling Pathway (AID 444; active means well fitted curve in either direction with a large enough effect, not every such curve was filed as active;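 further: carbachol stimulus at about its EC50 of 1 µM final; on the % scale 0 is the no-effect control and ±100 the full control effect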); settings: Jurkat NFAT-bla M1, carbachol, beta-lactamase ratio, 5 h; at 17.2 µM (top of the series) unless noted
Procedure, shortened: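 Jurkat cells with NFAT-driven β-lactamase reporter and co-expressed M1 receptor, stimulated with carbachol (final 1 uM, ~EC50), compound titration, 5 h at 37 °C. CCF4 loaded 1 h at RT; 460/530 nm ratio gave %activity and AC50.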

[8] = target: Glucocorticoid receptor (Homo sapiens) (UniProt P04150); experiment: GR-GFP Redistribution (AID 450;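 active means compounds whose dose series gives a full or clear partial fitted curve of increased nuclear translocation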; further: potency means the concentration at half of the fitted maximal effect); settings: U2OS GR-GFP nuclear translocation, laser cytometry, 2 h
[9] = target: Ubiquitin carboxyl-terminal hydrolase 1 (Homo sapiens) (UniProt O94782); experiment: Inhibitors of USP1/UAF1: Pilot qHTS (AID 504865);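 further: rhodamine fluorescence freed from ubiquitin-rhodamine substrate followed over time; top concentration of the series differs between compounds; on the % scale 0 is the no-effect control and ±100 the full control effect; nearly all actives have a fitted effect of over 35% in size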
Sequence of Ubiquitin carboxyl-terminal hydrolase 1 (Homo sapiens) (O94782 whole entry, looked up): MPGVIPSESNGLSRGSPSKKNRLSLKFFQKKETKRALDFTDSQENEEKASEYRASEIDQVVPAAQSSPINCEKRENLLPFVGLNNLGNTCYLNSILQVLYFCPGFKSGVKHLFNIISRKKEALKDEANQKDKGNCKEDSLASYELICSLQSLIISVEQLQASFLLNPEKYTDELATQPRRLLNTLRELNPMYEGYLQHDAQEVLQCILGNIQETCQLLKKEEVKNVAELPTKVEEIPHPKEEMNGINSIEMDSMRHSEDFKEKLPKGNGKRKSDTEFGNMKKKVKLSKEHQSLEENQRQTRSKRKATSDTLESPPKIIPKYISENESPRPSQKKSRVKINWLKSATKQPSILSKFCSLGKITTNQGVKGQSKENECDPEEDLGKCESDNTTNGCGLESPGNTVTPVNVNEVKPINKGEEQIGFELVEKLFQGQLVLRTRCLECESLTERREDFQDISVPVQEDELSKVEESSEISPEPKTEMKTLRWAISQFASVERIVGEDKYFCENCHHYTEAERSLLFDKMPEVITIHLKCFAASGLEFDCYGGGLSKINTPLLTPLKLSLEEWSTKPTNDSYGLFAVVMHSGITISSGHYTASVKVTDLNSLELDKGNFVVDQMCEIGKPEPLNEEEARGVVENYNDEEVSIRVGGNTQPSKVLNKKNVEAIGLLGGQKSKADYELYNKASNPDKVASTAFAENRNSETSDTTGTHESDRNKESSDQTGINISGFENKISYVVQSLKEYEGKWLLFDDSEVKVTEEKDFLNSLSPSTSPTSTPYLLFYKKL
Procedure, shortened: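 Deubiquitinase activity followed as kinetic rhodamine fluorescence release from 150 nM Ub-Rho. 1 nM USP1/UAF1 with compound, after 15 min room-temperature preincubation, in HEPES pH 7.8 buffer containing TCEP, EDTA, BSA and Tween-20.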

[10] = target: ATP-dependent 6-phosphofructokinase (Trypanosoma brucei brucei) (UniProt O15648); experiment: qHTS Assay to Find Inhibitors of T. brucei phosphofructokinase: hit validation (AID 492961); further: on the % scale 0 is the no-effect control and ±100 the full control effect
Sequence of ATP-dependent 6-phosphofructokinase (Trypanosoma brucei brucei) (O15648 whole entry, looked up): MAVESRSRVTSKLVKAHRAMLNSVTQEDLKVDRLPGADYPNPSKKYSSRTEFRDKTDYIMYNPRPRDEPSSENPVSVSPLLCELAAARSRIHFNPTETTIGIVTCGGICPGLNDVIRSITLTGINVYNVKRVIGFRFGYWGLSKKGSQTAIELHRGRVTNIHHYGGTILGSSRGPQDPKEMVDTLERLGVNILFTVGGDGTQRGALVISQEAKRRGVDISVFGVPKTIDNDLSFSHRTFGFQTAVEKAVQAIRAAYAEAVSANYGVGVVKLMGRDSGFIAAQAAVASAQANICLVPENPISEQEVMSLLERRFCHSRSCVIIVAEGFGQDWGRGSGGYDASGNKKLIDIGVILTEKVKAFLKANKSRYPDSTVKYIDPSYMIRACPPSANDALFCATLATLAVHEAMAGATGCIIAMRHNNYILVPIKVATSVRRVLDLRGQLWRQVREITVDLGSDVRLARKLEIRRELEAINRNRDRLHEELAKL
Procedure, shortened: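 Luminescence from ADP-Glo reports ADP generated as T. brucei PFK (1.25 nM) phosphorylates 0.5 mM fructose-6-phosphate using 0.1 mM ATP. Reactions ran 45 min at room temperature, pH 8.0.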

[11] = target: Luciferin 4-monooxygenase (Photinus pyralis) (UniProt P08659); experiment: Biochemical firefly luciferase enzyme assay for NPC (AID 624030);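 further: purified P. pyralis luciferase at 10 nM with luciferin and ATP substrate; 0% = DMSO and -100% = full luciferase inhibition by PTC124 control; nearly all actives have a fitted effect of over 70% in size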
Sequence of Luciferin 4-monooxygenase (Photinus pyralis) (P08659 whole entry, looked up): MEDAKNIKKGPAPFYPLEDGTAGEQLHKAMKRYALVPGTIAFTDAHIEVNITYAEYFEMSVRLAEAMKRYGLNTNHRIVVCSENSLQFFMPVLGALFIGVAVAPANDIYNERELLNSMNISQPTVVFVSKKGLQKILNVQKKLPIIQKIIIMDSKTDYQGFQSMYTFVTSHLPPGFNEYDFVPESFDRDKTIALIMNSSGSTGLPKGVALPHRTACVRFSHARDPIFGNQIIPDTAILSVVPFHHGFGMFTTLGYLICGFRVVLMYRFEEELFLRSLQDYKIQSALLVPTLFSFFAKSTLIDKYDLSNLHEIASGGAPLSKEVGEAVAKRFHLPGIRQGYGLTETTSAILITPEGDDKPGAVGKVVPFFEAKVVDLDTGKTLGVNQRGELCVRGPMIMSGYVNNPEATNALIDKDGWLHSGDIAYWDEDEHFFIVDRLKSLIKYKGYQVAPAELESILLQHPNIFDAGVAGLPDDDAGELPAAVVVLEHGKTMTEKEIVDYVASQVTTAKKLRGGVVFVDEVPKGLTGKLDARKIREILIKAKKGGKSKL
Procedure, shortened: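 Purified P. pyralis luciferase at 10 nM in 50 mM Tris Acetate (final), luminescence read within 5 minutes of enzyme addition to compounds. Activity normalised to PTC124 versus DMSO; concentration-response curves classed by r2, magnitude and activity.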

[12] = S16 Schwann cell PMP22 intronic element firefly luciferase assay (AID 624032); further: nearly all actives have a fitted effect of over 30% in size; further: potency means the concentration at half of the fitted maximal effect;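 on activity change, negative = inhibition: plate controls were DMSO for no effect and PTC124 positive control mean for full effect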
Procedure, shortened: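 Rat S16 Schwann cells stably carrying firefly luciferase driven by a PMP22 intronic element, in 10% FBS, treated 24 h at 37 C. ONE-Glo luminescence normalized to PTC124 control and DMSO (0%); curves classed by r2, magnitude and activity.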

[13] = qHTS profiling for inhibitors of Plasmodium falciparum proliferation (AID 504749);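 further: 0% = DMSO vehicle and full inhibition = artemisinin control; nearly all actives have a fitted effect of over 60% in size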; settings: P. falciparum in erythrocytes, SYBR Green DNA, 72 h
Procedure, shortened: (§1)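 Each compound contacts P. falciparum-infected red blood cells for 72 h at 37 C; lysis buffer (Tris, EDTA, saponin, Triton X, SYBR Green I) is added and fluorescence measured next morning; values normalized to controls.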

AS120 = experiment: as above; settings: P. falciparum in erythrocytes, SYBR Green DNA, 72 h; series mostly up to 12.8 µM
Procedure, shortened: as §1

C2A = experiment: as above; settings: P. falciparum in erythrocytes, SYBR Green DNA, 72 h; series mostly up to 12.8 µM
Procedure, shortened: as §1

CP238 = experiment: as above; settings: P. falciparum in erythrocytes, SYBR Green DNA, 72 h; series mostly up to 12.8 µM
Procedure, shortened: as §1

CP250 = experiment: as above; settings: P. falciparum in erythrocytes, SYBR Green DNA, 72 h; series mostly up to 12.8 µM
Procedure, shortened: as §1

CP252 = experiment: as above; settings: P. falciparum in erythrocytes, SYBR Green DNA, 72 h; series mostly up to 12.8 µM
Procedure, shortened: as §1

HB3 = experiment: as above; settings: P. falciparum in erythrocytes, SYBR Green DNA, 72 h; series mostly up to 12.8 µM
Procedure, shortened: as §1

SC27B = experiment: as above; settings: P. falciparum in erythrocytes, SYBR Green DNA, 72 h; series mostly up to 12.8 µM
Procedure, shortened: as §1

[14] = measured here: cell count channel max response
[15] = measured here: lipid channel max response

C=C1CC23C[C@H]4[C@@H]5[C@@]6(C)C[C@H](OC(=O)c7ccccc7)[C@@H](OC(C)=O)[C@]57[C@@H]2[C@@H](OC(C)=O)[C@H]1[C@@H](O)[C@H]3[C@H]7N4C6
-3.09%: max response [6, 14]
inactive: outcome [1] | outcome [2] | Potency [3] > 20.6 µM | Potency [4] | outcome [5] | activity change, negative = inhibition [6] -1.43%
-1.64%: max response [6, 15]

CC#C[C@@]1(O)CC[C@H]2[C@@H]3CCC4=CC(=O)CCC4=C3[C@H](c3ccc(N(C)C)cc3)C[C@]21C
-7.59%: max response [6, 14]
-5.96%: max response [6, 15]
inactive: outcome [1] | activity change, negative = inhibition [7] 15.9% | outcome [2] | outcome [5] | activity change, negative = inhibition [6] 0.174%

CC[N+]1(C)[C@@H]2CC[C@H]1CC(OC(=O)[C@H]1CC[C@@](C(=O)OC3C[C@H]4CC[C@@H](C3)[N+]4(C)CC)(c3ccccc3)c3ccccc31)C2 (some centres not stated)
-11.7%: max response [6, 14]
inactive: outcome [1] | outcome [2] | Potency [8] > 20.6 µM | Potency [3] > 20.6 µM | Potency [4] | outcome [5] | activity change, negative = inhibition [6] -4.59% | Potency [9]
-14.8%: max response [6, 15]

CCN[C@@H]1C[C@H](N)[C@H](O[C@H]2OC(CN)=CC[C@H]2N)[C@@H](O)[C@H]1O[C@H]1OC[C@@](C)(O)[C@@H](NC)[C@@H]1O
inactive: outcome [1] | activity change, negative = inhibition [7] -14.4% | outcome [2] | Potency [4] | outcome [5] | activity change, negative = inhibition [6] -1.78% | outcome [10] | Potency [11] | Potency [12] | activity, negative = inhibition ([13]; at 28.7 µM (top of the series), parasite line A) 6.1% | activity, negative = inhibition ([13]; at 28.7 µM (top of the series), parasite line B) 14.9% | Potency (AS120) | Potency (C2A) | Potency (CP238) | Potency (CP250) | Potency (CP252) | Potency (HB3) | Potency (SC27B)
-6.32%: max response [6, 14]
-1.8%: max response [6, 15]

C=C1C[C@@]23C[C@]1(O)CC[C@@H]2[C@]12C=C[C@@H](O)[C@](C)(C(=O)O1)[C@H]2[C@H]3C(=O)O
0.159%: max response [6, 14]
3.63%: max response [6, 15]
inactive: outcome [1] | outcome [2] | Potency [8] > 20.6 µM | Potency [3] > 20.6 µM | Potency [4] | outcome [5] | activity change, negative = inhibition [6] 1.67% | Potency [9]

C#C[C@]1(O)CC[C@@H]2[C@H]3CCC4=CCCC[C@@H]4[C@@H]3CC[C@@]21C
active: Potency [12] 5.49 µM
inactive: outcome [1] | outcome [2] | Potency [3] > 20.6 µM | Potency [4] | outcome [5] | activity change, negative = inhibition [6] -4.16% | outcome [10] | Potency [11] | activity, negative = inhibition ([13]; at 12.8 µM (top of the series), parasite line A) 11.7% | activity, negative = inhibition ([13]; at 12.8 µM (top of the series), parasite line B) 0.61% | Potency (AS120) | Potency (C2A) | Potency (CP238) | Potency (CP250) | Potency (CP252) | Potency (HB3) | Potency (SC27B)
-10.1%: max response [6, 15]
-7.9%: max response [6, 14]

CS(=O)(=O)c1ccc([C@H](O)[C@H](CF)NC(=O)C(Cl)Cl)cc1
inactive: outcome [1] | outcome [2] | Potency [8] > 20.6 µM | Potency [3] > 20.6 µM | Potency [4] | outcome [5] | activity change, negative = inhibition [6] 1.06% | outcome [10] | Potency [11] | Potency [12]
2.55%: max response [6, 15]
1.07%: max response [6, 14]
